Calls of active or inactive are those of the source. The calls were made as follows: active = hit-call score of the fitted dose curve at least 0.9, where 1 is the maximum; inactive = score below 0.9.
Tests used:
[1] = read-out: Monokine induced gamma interferon (MIG), CXCL9 (gene 4283); test: BSK_hDFCGF_MIG: BioMAP Diversity Plus: hDFCGF Assay for Monokine induced gamma interferon (MIG) Biomarker Activity (AID 2283063); conditions: primary human foreskin fibroblasts; actives raise or lower the signal
Outline: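 ELISA read-out of MIG from primary human dermal fibroblasts 24 h post-dosing. Gain or loss of signal fitted bidirectionally, DMSO as baseline.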

[2] = read-out: Matrix Metallopeptidase 1 (MMP1), MMP1 (gene 4312); test: BSK_hDFCGF_MMP1: BioMAP Diversity Plus: hDFCGF Assay for Matrix Metallopeptidase 1 (MMP1) Biomarker Activity (AID 2283064); conditions: primary human foreskin fibroblasts; actives raise or lower the signal
Outline: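 ELISA read-out of MMP1 from human foreskin fibroblasts (primary skin cells), 24 h post-dose. Gain or loss of signal was fitted bidirectionally versus DMSO negative control; cytotoxicity was checked by SRB in parallel cultures.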

[3] = read-out: Vascular cell adhesion molecule 1 (VCAM1), VCAM1 (gene 7412); test: BSK_hDFCGF_VCAM1: BioMAP Diversity Plus: hDFCGF Assay for Vascular cell adhesion molecule 1 (VCAM1) Biomarker Activity (AID 2283065); conditions: primary human foreskin fibroblasts; actives raise or lower the signal
Outline: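 Primary human foreskin fibroblasts (hDFCGF system) were dosed with chemical and VCAM-1 was measured by ELISA 24 h later. Bidirectional curve fitting used DMSO as negative control and activity baseline.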

[4] = read-out: Plasminogen activator inhibitor-1 (PAI1), SERPINE1 (gene 5054); test: BSK_hDFCGF_PAI1: BioMAP Diversity Plus: hDFCGF Assay for Plasminogen activator inhibitor-1 (PAI1) Biomarker Activity (AID 2283066); conditions: primary human foreskin fibroblasts; actives raise or lower the signal
Outline: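 PAI-1 levels in human dermal foreskin fibroblasts were quantified by ELISA 24 h after dosing, with gain or loss analysed against DMSO. Overt cytotoxicity was checked by sulforhodamine B total-protein staining in parallel cultures.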

[5] = read-out: Intercellular Adhesion Molecule 1 (ICAM1), ICAM1 (gene 3383); test: BSK_KF3CT_ICAM1: BioMAP Diversity Plus: KF3CT Assay for Intercellular Adhesion Molecule 1 (ICAM1) Biomarker Activity (AID 2283067); conditions: primary human keratinocytes with fibroblasts; actives raise or lower the signal
Outline: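 Human keratinocyte plus foreskin fibroblast primary co-culture was exposed to chemical for 24 h. ICAM-1 was then quantified by ELISA, and the data were fit bidirectionally against DMSO as the negative control and baseline.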

[6] = read-out: Interferon-gamma inducible Protein 10 (IP10), CXCL10 (gene 3627); test: BSK_KF3CT_IP10: BioMAP Diversity Plus: KF3CT Assay for Interferon-gamma inducible Protein 10 (IP10) Biomarker Activity (AID 2283068); conditions: primary human keratinocytes with fibroblasts; actives raise or lower the signal
Outline: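 KF3CT co-culture (keratinocytes + foreskin fibroblasts), 24 h compound, IP-10 by ELISA; bidirectional fit vs DMSO baseline.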

[7] = BSK_KF3CT_SRB: Viability Assessment in the BioMAP Diversity Plus: KF3CT Assay (AID 2283069); conditions: primary human keratinocytes with fibroblasts;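 also: read 24 h after compound addition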
Outline: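 SRB read-out at 560 nm (0.1% stain, TCA-fixed cells) gauges overt cytotoxicity in a human skin keratinocyte–fibroblast co-culture 24 h post-dosing. Signal change was fitted bidirectionally relative to DMSO control.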

[8] = read-out: TIMP metallopeptidase inhibitor 2 (TIMP2), TIMP2 (gene 7077); test: BSK_KF3CT_TIMP2: BioMAP Diversity Plus: KF3CT Assay for TIMP metallopeptidase inhibitor 2 (TIMP2) Biomarker Activity (AID 2283071); conditions: primary human keratinocytes with fibroblasts; actives raise or lower the signal
Outline: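 TIMP-2 measured by ELISA at 24 h in human keratinocyte/fibroblast primary co-cultures exposed to chemicals. Both increases and decreases were fitted against DMSO. Parallel cultures were stained with SRB for total protein as an overt-cytotoxicity check.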

[9] = read-out: C-C motif chemokine 2 (Homo sapiens) (UniProt P13500); test: BSK_KF3CT_MCP1: BioMAP Diversity Plus: KF3CT Assay for Monocyte Chemoattractant Protein 1 (MCP1/CCL2) Biomarker Activity (AID 2283073); conditions: primary human keratinocytes with fibroblasts; actives raise or lower the signal
Outline: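 Human keratinocyte plus foreskin fibroblast primary co-culture exposed to chemical for 24 h. MCP-1 levels measured by ELISA. Bidirectional curve fitting relative to DMSO negative control as baseline.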

[10] = read-out: Matrix Metallopeptidase 9 (MMP9), MMP9 (gene 4318); test: BSK_KF3CT_MMP9: BioMAP Diversity Plus: KF3CT Assay for Matrix Metallopeptidase 9 (MMP9) Biomarker Activity (AID 2283074); conditions: primary human keratinocytes with fibroblasts; actives raise or lower the signal
Outline: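 ELISA read-out of MMP-9 at 24 h post-dosing in a co-culture of human skin keratinocytes and foreskin fibroblasts. Gain or loss of signal was fitted in both directions against DMSO.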

[11] = read-out: urokinase plasminogen activator (uPA), PLAU (gene 5328); test: BSK_KF3CT_uPA: BioMAP Diversity Plus: KF3CT Assay for urokinase plasminogen activator (uPA) Biomarker Activity (AID 2283075); conditions: primary human keratinocytes with fibroblasts; actives raise or lower the signal
Outline: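 Skin co-culture (keratinocytes + foreskin fibroblasts), human primary; 24 h post-dose; uPA by ELISA; gain/loss fit vs DMSO baseline.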

CD40, CD40 (gene 958) = test: BSK_LPS_CD40: BioMAP Diversity Plus: LPS Assay for CD40 Biomarker Activity (AID 2283076); conditions: primary human HUVEC with PBMC; actives raise or lower the signal
Outline: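 Primary human umbilical vein endothelial cells co-cultured with peripheral blood mononuclear cells, LPS-stimulated, were dosed with chemical and read 24 h later. CD40 levels were measured by ELISA and fitted bidirectionally against DMSO as negative control and baseline.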

[12] = read-out: E-selectin (Homo sapiens) (UniProt P16581); test: BSK_LPS_Eselectin: BioMAP Diversity Plus: LPS Assay for Eselectin Biomarker Activity (AID 2283077); conditions: primary human HUVEC with PBMC; actives raise or lower the signal
Outline: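 Human umbilical vein endothelial cells co-cultured with peripheral blood mononuclear cells under LPS stimulation; E-selectin measured by ELISA 24 h after chemical dosing. Activity fitted bidirectionally against DMSO as negative control and baseline.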

[13] = read-out: Interleukin-8 (IL8), CXCL8 (gene 3576); test: BSK_LPS_IL8: BioMAP Diversity Plus: LPS Assay for Interleukin-8 (IL8) Biomarker Activity (AID 2283078); conditions: primary human HUVEC with PBMC; actives raise or lower the signal
Outline: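 Human umbilical vein endothelial cells co-cultured with PBMC were stimulated with LPS; IL-8 levels were measured by ELISA 24 h after chemical dosing. Activity was fitted bidirectionally against DMSO as negative control and baseline.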

[14] = BSK_LPS_SRB: Viability Assessment in the BioMAP Diversity Plus: LPS Assay (AID 2283079); conditions: primary human HUVEC with PBMC;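 also: total protein by sulforhodamine B absorbance as a cytotoxicity measure; measured one day after compound addition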
Outline: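 Human umbilical vein endothelial cells co-cultured with PBMC (LPS system) were dosed for 24 h. Total protein was stained with 0.1% sulforhodamine B after 10% TCA fixation, read at 560 nm, and fitted bidirectionally against DMSO baseline.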

[15] = read-out: Interleukin-1 alpha (IL1a), IL1A (gene 3552); test: BSK_LPS_IL1a: BioMAP Diversity Plus: LPS Assay for Interleukin-1 alpha (IL1a) Biomarker Activity (AID 2283080); conditions: primary human HUVEC with PBMC; actives raise or lower the signal
Outline: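 Human umbilical vein endothelial cells co-cultured with peripheral blood mononuclear cells were LPS-stimulated and exposed to test chemicals for 24 h. IL-1 alpha was quantified by ELISA, with bidirectional curve fitting against DMSO as the negative control and baseline.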

[16] = read-out: Monocyte Chemoattractant Protein-1 (MCP1), CCL2 (gene 6347); test: BSK_LPS_MCP1: BioMAP Diversity Plus: LPS Assay for Monocyte Chemoattractant Protein-1 (MCP1) Biomarker Activity (AID 2283081); conditions: primary human HUVEC with PBMC; actives raise or lower the signal
Outline: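 HUVEC plus PBMC co-culture (human primary cells, LPS system) exposed to test chemical for 24 h; MCP-1 measured by ELISA. Bidirectional curve fitting against DMSO baseline; parallel SRB total-protein staining flags overt cytotoxicity.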

[17] = BSK_LPS_PGE2: BioMAP Diversity Plus: LPS Assay for Prostaglandin E2 (PGE2) Biomarker Activity (AID 2283082); conditions: primary human HUVEC with PBMC; actives raise or lower the signal
Outline: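 PGE2 release measured by ELISA in an LPS-activated co-culture of human umbilical vein endothelial cells and peripheral blood mononuclear cells, read at 24 h post-dosing. DMSO served as baseline for bidirectional curve fitting.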

[18] = read-out: Interleukin-1 alpha (IL1a), IL1A (gene 3552); test: BSK_KF3CT_IL1a: BioMAP Diversity Plus: KF3CT Assay for Interleukin-1 alpha (IL1a) Biomarker Activity (AID 2283070); conditions: primary human keratinocytes with fibroblasts; actives raise or lower the signal
Outline: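 Primary skin co-culture (keratinocytes, foreskin fibroblasts), 24 h exposure; ELISA for IL-1a; bidirectional curve fit vs DMSO.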

Measured: outcome

E-selectin (Homo sapiens), sequence (P16581 whole entry, looked up): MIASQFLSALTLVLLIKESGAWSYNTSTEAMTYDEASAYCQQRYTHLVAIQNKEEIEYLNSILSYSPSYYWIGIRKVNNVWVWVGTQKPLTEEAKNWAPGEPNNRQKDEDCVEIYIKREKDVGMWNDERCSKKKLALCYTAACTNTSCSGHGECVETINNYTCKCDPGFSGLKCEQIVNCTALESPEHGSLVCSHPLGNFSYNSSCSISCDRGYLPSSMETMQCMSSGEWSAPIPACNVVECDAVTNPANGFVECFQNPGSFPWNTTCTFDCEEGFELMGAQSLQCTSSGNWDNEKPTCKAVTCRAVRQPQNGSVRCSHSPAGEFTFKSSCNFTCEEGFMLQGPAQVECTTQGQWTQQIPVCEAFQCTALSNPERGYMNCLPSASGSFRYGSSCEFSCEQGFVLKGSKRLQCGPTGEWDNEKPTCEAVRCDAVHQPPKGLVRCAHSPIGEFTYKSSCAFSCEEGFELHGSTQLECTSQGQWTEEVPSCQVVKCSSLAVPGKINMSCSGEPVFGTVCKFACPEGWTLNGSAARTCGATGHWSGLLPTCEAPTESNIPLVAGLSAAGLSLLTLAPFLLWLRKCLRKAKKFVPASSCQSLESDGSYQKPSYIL

Oc1c(Cl)cc(Cl)cc1Cl
not listed: [18]
inactive: all other assays above

COCC(=O)N(c1c(C)cccc1C)[C@H](C)C(=O)OC
inactive: all assays above

CCCCN(CCCC)C(=S)[S-].CCCCN(CCCC)C(=S)[S-].[Ni+2]
not listed: [8] | [9]
inactive: all other assays above

Reference: PubChem BioAssay (EPA / NIEHS)
